BAZ2B inh: qHTS Assay for Inhibitors of BAZ2B | Bromodomain adjacent to zinc finger domain protein 2B (Homo sapiens), Q9UIF8 | Potency, µM (highest dose often 114 µM), for the others: at the top dose activity change, negative = inhibition, hits mostly inhibitors | AID 504333, 2011 | AlphaScreen BAZ2B-H3K14Ac peptide displacement | 360,000 tested, 4.4% active; also: potency is read from the fitted curve at half-maximal effect; % is scaled to controls: 0 for no effect and ±100 for the full control effect; nearly all actives have a fitted effect of over 60% in size
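Protein-peptide AlphaScreen: BAZ2B 50 nM, b-H3K14Ac 50 nM, 1x PBS pH 7.4 + 0.01% Tween-20. Preincubation 30 min RT; cpd 30 min RT (top 110 uM); beads 20 min RT, light-protected.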
HP1b binding inh: HTS for Inhibitors of HP1-beta Chromodomain Interactions with Methylated Histone Tails | Chromobox protein homolog 1 (Homo sapiens), P83916 | AlphaScreen HP1-beta / biotin-H3K9me3 peptide binding | Potency, µM (doses to about 114 µM), for inactives: at the highest dose activity change, negative = inhibition, most hits filed as inhibitors | 390,000 tested, 0.56% active; also: potency is read from the fitted curve at half-maximal effect; nearly all actives have a fitted effect of over 70% in size
Target sequence (P83916 whole entry, looked up): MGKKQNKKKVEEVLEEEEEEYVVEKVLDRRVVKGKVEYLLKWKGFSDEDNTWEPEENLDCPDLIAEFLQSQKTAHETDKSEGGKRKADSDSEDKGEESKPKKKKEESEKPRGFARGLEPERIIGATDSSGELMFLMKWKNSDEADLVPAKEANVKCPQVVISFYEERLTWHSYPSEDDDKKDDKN
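Compound inhibition of the preformed complex between 50 nM HP1-beta and 50 nM biotinylated H3K9me3 peptide was read by AlphaScreen. Buffer was PBS pH 7.4 with 0.01% Tween-20. Incubations ran 30 min at room temperature, with 10 ug/mL donor/acceptor beads.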
Six1-Eya2 blk: qHTS Assay for Inhibitors of the Six1/Eya2 Interaction | activity change, % (concentration not given with the values) | AID 651725, 2012 | AlphaScreen GST-Six1/His-Eya2 binding, biochemical; active compounds read low | 360,000 tested, 0.56% active; in the data active = activity change below about -65%; inconclusive = mostly about -30% to -63%; also: % is scaled to controls: 0 for no effect and ±100 for the full control effect
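AlphaScreen with GST-Six1 and His-Eya2 (5X mix: 250 nM and 500 nM), glutathione donor and nickel acceptor beads; buffer 50 mM Tris pH 8.0, 300 mM NaCl, 1 mM TCEP; 1 h at 37 C in the dark.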
JMJD2A Tudor inh: qHTS Assay for Inhibitors of JMJD2A-Tudor Domain; Lysine-specific demethylase 4A (Homo sapiens), O75164; AlphaScreen JMJD2A-Tudor / H3K4me3 peptide binding; Potency, µM (highest dose often 114 µM), for inactives: at the top dose activity change, negative = inhibition, actives largely listed as inhibitors; 390,000 tested, 4.4% active; also: potency is read from the fitted curve at half-maximal effect; % is scaled to controls: 0 for no effect and ±100 for the full control effect; nearly all actives have a fitted effect of over 50% in size
G9a block: qHTS Assay for Inhibitors of Histone Lysine Methyltransferase G9a; G9a H3K9 monomethylation, AlphaScreen, 2 h; Potency, µM (highest dose often 102 µM), inactives show at the highest dose activity, negative = inhibition, usual class: inhibitors; 350,000 tested, 8.8% active; AID 504332, 2011; also: potency is read from the fitted curve at half-maximal effect; % is scaled to controls: 0 for no effect and ±100 for the full control effect; nearly all actives have a fitted effect of over 75% in size
Target sequence (Q96KQ7 913-1193 limits assumed): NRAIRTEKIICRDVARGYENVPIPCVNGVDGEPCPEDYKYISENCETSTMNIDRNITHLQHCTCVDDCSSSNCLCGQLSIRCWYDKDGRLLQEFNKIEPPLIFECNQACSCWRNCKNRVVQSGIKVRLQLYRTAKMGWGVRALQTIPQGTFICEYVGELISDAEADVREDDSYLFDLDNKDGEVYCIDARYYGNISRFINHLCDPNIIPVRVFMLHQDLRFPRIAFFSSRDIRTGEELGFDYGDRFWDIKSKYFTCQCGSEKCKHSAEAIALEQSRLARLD
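Enzyme 20 nM + cpd, 15 min RT; add b-H3K9 pep 500 nM / SAM 20 uM; 2 h RT; anti-H3K9me1 Ab 0.5 ug/mL + SA donor / anti-rabbit acceptor beads 20 ug/mL each, 10 min; AlphaScreen read.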
CtBP-E1A blk: qHTS Assay for Inhibitors of the CtBP/E1A Interaction | CtBP / adenovirus E1A interaction (AlphaScreen) | AlphaScreen GST-E1A/His-CtBP binding, 1536-well; active compounds read low | activity change, % (no concentration beside the values) | 340,000 tested, 0.49% active; in the data active = activity change below about -65%; inconclusive = mostly about -30% to -63%; also: % is scaled to controls: 0 for no effect and ±100 for the full control effect
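AlphaScreen with 125 nM GST-E1A and 125 nM His-CtBP (5X stocks) in Tris pH 8.0, 300 mM NaCl, BSA, Tween 20, TCEP. Compounds preincubated 2 h at 37 deg C, then glutathione donor/nickel acceptor beads added for 1 h at 37 deg C in dark.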
Active calls of the source: *; u = inconclusive; x = not tested or not shown; ! = a repeat was not active; [ ] = dose if it differs, or a comment. A selection: hits, their analogues and other compounds. The true share with any hit is near 10%. Unless noted, calls follow the shape of the dose curve; as a rule, active = well fitted inhibition curve with a large enough effect; inconclusive = small, poorly fitted or top-dose-only effect; inactive = no such curve, though single readings can be large or run the other way.

SMILES | BAZ2B inh | HP1b binding inh | Six1-Eya2 blk | JMJD2A Tudor inh | G9a block | CtBP-E1A blk
CC(=O)N1CCN(C(c2ccccc2)c2nnnn2C(C)(C)C)CC1 (centres undefined) | x | x | 1 | x | x | 1
O=[N+]([O-])c1ccc2nc(-c3ccccc3)[nH]c2c1 | -3% | -5% | -10 | -26% | 20%[59 µM] | -10
O=C(O)c1cc(-c2ccc(-c3c(-c4ccc5c(c4)OCO5)noc3-c3ccsc3)cc2)nc2ccccc12 | u | -2% | -2 | 89µM* | 56µM* | 3
COc1ccc(N2C(=O)CC(N3CCC(O)(c4cccc(C(F)(F)F)c4)CC3)C2=O)cc1 (centres undefined) | 0% | 69% | -1 | -16% | 40µM* | 4
O=C(NC(=S)N1CCN(Cc2ccc3c(c2)OCO3)CC1)c1cccc(Br)c1 | 25µM* | -10% | u | u | 9%[59 µM] | -4
Cc1cc(C)n2nc(C(=O)N/N=C/c3ccc(Cl)cc3)nc2n1 | 4% | 36% | 7 | -16% | -2% | x
Cc1nc2nc(NCc3cccc(Cl)c3)[nH]n2c(=O)c1Cc1ccccc1 | -12% | 33% | x | -24% | u | x
Cc1nnc2sc(SCC(=O)Nc3ccc(Br)cc3)nn2c1=O | 40µM* | 44% | -87* | u | -6% | 15
CNc1nnc(-c2ccc(N(C)C)cc2)s1 | 3% | 22% | -3 | -24% | 7.9µM* | 8
COc1ccc(C(=O)N/C(=C\c2ccc(Cl)cc2)C(=O)NCc2ccncc2)cc1 | x | x | 2 | x | x | -11
CCc1ccc2ncc(C(=O)c3ccc(C)c(C)c3)c(N3CCC(C(N)=O)CC3)c2c1 | -27% | 10% | x | u | -31%[59 µM] | x
CCCCN(C(=O)CSc1nnc(-c2ccc(OC)cc2)n1C(C)C)c1c(N)n(Cc2ccccc2)c(=O)[nH]c1=O | -28% | 32% | -1 | -14% | 10µM* | x
COC(=O)c1ccc(NC(=S)NC(=O)c2c(Cl)cnn2C)cc1 | -28% | 10% | -4 | -12% | u | 5
N#Cc1c(NC(=O)c2cc([N+](=O)[O-])ccc2N2CCOCC2)sc2c1CCCC2 | 56µM* | -23% | -13 | u | u | -15
CC(C)CC(C(=O)Nc1oc(-c2ccco2)c(-c2ccco2)c1C#N)N1C(=O)c2ccccc2C1=O (centres undefined) | 32µM* | -25% | u | u | 22µM* | -17
Cc1cc2c(Nc3ccc(O)cc3)ncnc2s1 | u | 37% | -2 | -13% | 56µM* | -1
CC1=CC(C)(C)Nc2ccc(OC(=O)c3cccnc3)cc21 | 40µM* | -6% | -14 | u | 45µM* | -1
COc1ccc(NC(=O)CCC2CCCCC2)cc1S(=O)(=O)N1CCCCC1 | -10% | 4% | 8 | -30% | u | 3
O=C(COc1ccc(Cl)cc1)Nc1nnc(-c2ccco2)o1 | 22µM* | 26% | -15 | 28µM* | -29% | -11
Cc1cc(NC(=O)CSc2cc(Cl)ccc2Cl)n(-c2ccccc2)n1 | 6% | 74% | 22 | -6% | 59%[59 µM] | x
CCOc1ccccc1NC(=O)C(=O)NCCc1sc2nc(-c3ccc(OC)cc3)nn2c1C | 6% | 35% | x | 8% | 8%[59 µM] | x
CCN(CC)c1ccc(C(=O)Nc2ccc3nc(N(CC)CC)cc(C)c3c2)cc1 | -1% | 18% | x | -19% | -34%[59 µM] | x
CCCNC(=O)Cn1sc2nc(C)cc(C)c2c1=O | 50µM* | u | 0 | 3.2µM* | x | 8
O=C1Cc2cc(NS(=O)(=O)c3ccc(Cl)cc3)cc3c2N1CCC3 | 2% | 16% | -8 | -19% | 4% | 2
O=C(CCNc1ccc(F)cc1)c1ccco1 | -23% | 23% | -2 | -18% | -48%[12.7 µM] | 2
SMILES | BAZ2B inh | HP1b binding inh | Six1-Eya2 blk | JMJD2A Tudor inh | G9a block | CtBP-E1A blk
COc1cc(-c2cc(C(=O)Nc3ccc(S(=O)(=O)NCc4ccco4)cc3)c3ccccc3n2)cc(OC)c1OC | -2% | 12% | 3 | -16% | -39%[59 µM] | -1
Fc1ccc(-c2ccc(/C=N\n3cnnc3)o2)cc1Cl | -30% | 28% | -8 | -18% | 2%[59 µM] | -8
Cc1c(C(=O)NCc2cccc(Cl)c2)sc(=O)n1Cc1ccc(C(=O)N(C)C)cc1 | x | x | -22 | x | x | -17
Cc1ccccc1NC(=S)N(CCCN1CCOCC1)Cc1ccccn1 | -3% | -6% | -16 | 3.5µM* | -10%[59 µM] | -2
Cc1cccc(/C=C/C(=O)c2cc(Br)ccc(=O)c2O)c1 | 45µM* | u | -16 | u | u | 0
COc1cccc(C(=O)NCCS(=O)(=O)N2CCc3ccccc3C2)c1 | 6% | 16% | 9 | -15% | -40% | -2
COc1ccc(NC(=O)CSCC(=O)Nc2cccc(S(=O)(=O)N3CCCCCC3)c2)cc1 | -3% | -13% | -1 | -21% | u | -14
O=C(O)c1cc([N+](=O)[O-])ccc1Nc1ccccc1 | -17% | -11% | -3 | -17% | 22%[59 µM] | -2
COc1ccc(N2CCN(CCCNC(=O)c3nnc(Cc4ccc(F)cc4)o3)CC2)cc1 | 35µM* | 7% | x | -8% | -51%[59 µM] | x
Cn1cc(C=C2C(=O)CC(C)(C)CC2=O)c2ccccc21 | u | -15% | -11 | u | 45µM* | -14
Cc1cc2c(s1)c1cnn(Cc3cccc4cccnc34)c(=O)c1n2C | x | x | x | -24% | x | x
COCCCn1c(=O)c2ccccc2n2c(=S)[nH]nc12 | -11% | u | 4 | 10µM* | 8.9µM* | -7
